Screen size: about 1,400 compounds; about 1,000 (71%) were called active. Inconclusive results (about 12%) are left out. The call rests on the fitted dose curve; in most records, active means well fitted inhibition curve with a large enough effect; inconclusive means small, poorly fitted or top-dose-only effect; inactive means no such curve, though single readings can be large or run the other way. The set was probably picked from earlier hits. A selection follows. A structure can be active in one record and inactive in another.
Potency means the concentration at half of the fitted maximal effect.

The nature of this assay: Nrf2 qHTS screen for inhibitors: Nrf2 A549 ARE-Fluc Confirmation Assay for Hit Validation. Further: nearly all actives have a fitted effect of over 65% in size. As to conditions: A549 ARE-firefly luciferase reporter, luminescence; series mostly up to 46.1 µM. The source says:
Nrf2 is a transcription factor that maintains cellular redox homoestasis and protects cells from xenobiotics. Nrf2 binds to the antioxidant response element (ARE) to induce gene expression of a broad spectrum of genes that encode for antioxidants. […] Finding a small molecule that act as an inhibitor of Nrf2 function would represent a novel therapeutic target that could lead to improvement in survival of patients undergoing chemo- and/or radio- therapy.
In collaboration with the Biswal laboratory, a cell based, luminescence assay (BugLite) was developed to detect the Nrf2 activity using the A549 ARE_Fluc cells (AID 493153). This assay was coupled with a fluorescence based (CellTiter Fluor) cytotoxicity assay to identify and exclude toxic compounds. This coupled assay was used to evaluate selected compounds for hit validation. The data herein is the result of the BugLite assay where decrease in luminescence signal = inhibition of Nrf2 activation. Inhibition is the desired outcome for this assay.
NIH Chemical Genomics Center [NCGC]
NIH Molecular Libraries Probe Centers Network [MLPCN]
Assay Submitter (PI): Shyam Biswal, Johns Hopkins University
[1] Shibata T., et al., Genetic alteration of Keap1 confers constitutive Nrf2 activation and resistance to chemotherapy in gallbladder cancer. Gastroenterology, 2008.
[2] Sjoblom T., et al., The consensus coding sequences of human breast and colorectal cancers. Science, 2006.
Five uL of cell suspension was dispensed into 1536-well white TC-treated plate using the Kalypsys dispenser to achieve a density of 5000 cells/well in all columns except column 1. The plates were incubated at 37deg C at 5% CO2 for 2 hours before 23 nL of compounds were added with the Kalypsys pin tool equipped with a 1,536-pin array. The control compounds Budesonide and Staurosporine were added at a concentration of 2mM. Budesonide was also added as a 1:10 titration, starting at 200uM, to achieve the dose-response control signal. The plates were incubated for 18-24 hour at 37deg C, 5% CO2 followed by a 5ul addition of 5% FBS OPTI-MEM growing media in column 1 as negative control. One microliter of 5x CellTiter Fluor (Promega) was added to each well and the assay plates were incubated at 37deg C, 5% CO2 for 30 minutes. The fluorescence signal was read using the PerkinElmer ViewLux plate reader (Ex = 405 nm /Em = 525 nm) for a 3 second exposure. After the signal was taken, 3 uL of 3x BugLite was dispensed into all wells. The plates were then incubated at room temperature for 15 minutes. A second ViewLux read (40 sec exposure) was performed to detect the luminescence signal. Cytotoxicity was assessed through the first fluorescent read while biochemical activity against Nrf2 was measured in the luminescent read. The data was normalized to the positive and negative controls.
A general note: qHTS replaces the single test concentration by a dilution series.
With `O=C(Nc1ccc(Br)cn1)C1CCN(S(=O)(=O)c2cccs2)CC1`, the Potency was 5.8 µM (active). The figure for `CC1(C)CC(N2CCN(C(c3ccccc3)c3ccccc3)CC2)=CC(=[N+]2CCCCC2)C1` is 4.61 µM (active); for `Cc1ccc(NC(=O)C2CC(=O)N(c3ccc4c(c3)OCCO4)C2)cc1S(=O)(=O)N1CCCCCC1` (stereo unspecified) it is 20.6 µM (active). The same measure for `Cc1ccc(S(=O)(=O)N2CCN(c3ncnc4ccccc34)CC2)cc1`: 7.31 µM (active).

For `O=C(Nc1ccncc1)c1c(F)cccc1F`, the Potency was 10.3 µM (active). The figure for `CCC(C)(C)c1ccc(Oc2ccc(NC(=O)COC(=O)C3=COCCO3)cc2)cc1` is 10.3 µM (active). The figure for `Cc1csc[n+]1CCC1CCCCC1` is 9.2 µM (active); for `CC(C)Cn1c(N)c(C(=O)COC(=O)CN2C(=O)C3CC=CCC3C2=O)c(=O)n(C)c1=O` (stereo unspecified) it is 5.8 µM (active); for `COc1ccc(CCNc2cc(N3CCN(C(=O)c4ccccc4OC)CC3)ccc2[N+](=O)[O-])cc1OC` it is 4.11 µM (active). The figure for `CC(=NNC(=S)N1CCCCCC1)c1ccccn1` is 2.59 µM (active); for `CCC(C)N1C(=O)S/C(=C/c2ccc(Sc3nc4ccccc4[nH]3)o2)C1=O` (stereo unspecified) it is 20.6 µM (active); for `CCCCNc1nc2c(c(=O)n(C)c(=O)n2C)n1Cc1cccc(OC)c1` it is 9.2 µM (active). `COc1ccc(C(=O)C[n+]2ccc(N)c(C)c2C)cc1`: the Potency is 6.51 µM (active). The same measure for `Cc1c(Cl)cccc1NC(=O)Cn1cc(C(=O)c2cccs2)c2ccccc21`: 5.8 µM (active); for `O=c1[nH]c(SCc2cccc(F)c2)nc2ccccc12`: “inactive”. The same measure for `CC(=O)N1CCCc2cc(S(=O)(=O)N3CCCC(C(=O)N4CCN(c5cccc(Cl)c5)CC4)C3)ccc21` (stereo unspecified): 7.31 µM (active); for `O=C(CCC(=O)N1CCN(S(=O)(=O)c2ccc(Cl)cc2)CC1)NCc1cccc(C(F)(F)F)c1`: 8.2 µM (active); for `COc1ccc(CC(=O)Nc2nc(-c3ccc(F)c(F)c3)cs2)cc1OC`: 5.8 µM (active).

For the compound `CN(Cc1cccnc1)C(=O)c1cc(COc2ccc3ncccc3c2)on1`, the Potency is 5.8 µM (active).

`N#CC(C#N)=CN=c1ccn(Cc2ccc(Cl)cc2Cl)cc1`: the Potency is 4.11 µM (active).

`O=C(CC(O)(C(F)(F)F)C(F)(F)F)Nc1ccc(Cl)c(Cl)c1`: the Potency is 2.59 µM (active). The figure for `Cc1oc2c(F)c(F)c(F)c(F)c2c1S(=O)(=O)Nc1cccc(C(F)(F)F)c1` is 14.6 µM (active). Regarding `CCCOc1ccc(C(=O)Nc2ccc3oc(-c4cccc(Cl)c4Cl)nc3c2)cc1`, the Potency is 16.4 µM (active). The figure for `O/N=C(\C[n+]1ccccc1)c1ccc(Br)cc1` is 6.51 µM (active); for `COc1ccc(OC)c(Cc2cnc3nc(N)nc(N)c3c2C)c1` it is 9.2 µM (active). For `CCCOc1ccc(Cc2c(Cl)nc(SC)nc2NC)cc1`, the Potency is 6.51 µM (active). With `Cc1ccc(S(=O)(=O)N2C[C@@H]3CCCC[C@@H]3[C@@H](C)[C@H]2c2cn(Cc3ccccc3)c3ccc(F)cc23)cc1`, the Potency was 5.17 µM (active). As for `COc1cccc(-c2nnc(NC(=O)c3ccc(S(=O)(=O)N(CC(C)C)CC(C)C)cc3)o2)c1`, the Potency was 2.59 µM (active). The figure for `c1ccc(C(=NNc2nc3ccccc3s2)c2ccccn2)cc1` is 11.6 µM (active); for `Cn1nccc1C(=O)NC1CCCc2c1cnn2-c1ccc(F)cc1F` (stereo unspecified) it is 2.59 µM (active); for `Brc1c(CSc2nncc3ccccc23)nc2ccccn12` it is 6.51 µM (active).

As to `C[n+]1ccc(/C=C/c2c[nH]c3ccccc23)cc1`, the Potency is 1.46 µM (active). The figure for `COc1ccc(CCNC(=O)c2ccc(CS(=O)(=O)c3ccc(Br)cc3)o2)cc1OC` is 14.6 µM (active). The figure for `CC(C)(C)c1ccc(Oc2ccc(N)cc2)cc1` is 5.17 µM (active); for `CC1CCN(S(=O)(=O)c2ccc(NC(=O)C3CC(=O)N(c4ccccc4)C3)cc2)CC1` (stereo unspecified) it is “inactive”; for `CC1(C)O[C@@H]2CC3C4C[C@H](F)C5=CC(=O)C=CC5(C)C4C(O)CC3(C)[C@]2(C(=O)CO)O1` (stereo partly specified) it is 0.0082 µM (active). The same measure for `Cc1ccc(NS(=O)(=O)c2cccs2)cc1S(=O)(=O)N1CCCCCC1`: “inactive”. `CC(C)(C)n1ncc2c(=O)n(Cc3ccc(C(=O)c4ccccc4)cc3)cnc21`: the Potency was 1.3 µM (active). The figure for `CCOC(=O)c1cnc(-n2nc(C)cc2C)nc1NNc1cc(C)nc(-c2ccccc2)n1` is 5.17 µM (active); for `O=C(CSc1nnc2c(n1)[nH]c1ccccc12)NC1CCCCC1` it is 2.31 µM (active); for `CC(=O)N1c2ccc(S(=O)(=O)N3CCCC(C(=O)NCc4ccc(Cl)cc4)C3)cc2CC1C` (stereo unspecified) it is 7.31 µM (active). The figure for `O=C(CN1C(=O)c2ccccc2S1(=O)=O)N1CCc2ccccc21` is 3.66 µM (active); for `Cc1cccc(N2CCN(C(=O)CCS(=O)(=O)c3ccc4c(c3)NC(=O)C(C)S4)CC2)c1C` (stereo unspecified) it is 18.4 µM (active).

As to `CCNS(=O)(=O)c1ccc(CCC(=O)N2CCN(c3cc(Cl)ccc3C)CC2)cc1`, the Potency was 23.1 µM (active).

`O=C1C=C(c2ccnc3cc(Cl)ccc23)C[C@@H](c2ccc3c(c2)OCO3)C1`: the Potency was 7.31 µM (active).

Take `COCCn1c(SCC(=O)Nc2ccccc2F)nc2c(c1=O)SCC2`: the Potency result was “inactive”.

With `CC(=O)N1c2ccc(S(=O)(=O)N3CCCC(C(=O)Nc4cccc(Cl)c4)C3)cc2CC1C` (stereo unspecified), the Potency is 11.6 µM (active). The same measure for `CC(=O)Nc1ccc(Nc2c3ccccc3nc3ccccc23)cc1`: 1.64 µM (active); for `OCCCNc1nccc(-c2cc(Nc3cccc(Cl)c3)ncn2)n1`: 1.46 µM (active).

In the case of `CCCCCCCCn1c2c(c(=N)c3c1CCC3)CCCC2`, the Potency was 6.51 µM (active). For the compound `CCCN(c1ccc(C(C)C)cc1)S(=O)(=O)c1c(C)[nH]c(=O)[nH]c1=O`, the Potency result was “inactive”.

(Values after PubChem BioAssay AID720524 (National Center for Advancing Translational Sciences (NCATS), 2013).)
